We go through seven molecules from PubChem BioAssay (NCI).

Among the test systems are HCT-15 colon; HT29 colon; SNB-75 CNS; SNB-19 CNS; U251 CNS; PC-3 prostate; SK-MEL-5 melanoma; UACC-62 melanoma; LOX IMVI melanoma; SK-MEL-28 melanoma; SK-MEL-2 melanoma; EKVX NSCLC; SN12C renal; UO-31 renal; TK-10 renal; ACHN renal; CAKI-1 renal; A498 renal; CCRF-CEM leukemia; MOLT-4 leukemia.
Assay in all cases: NCI-60 one-dose screen, 48 h (100 = growth as untreated, 0 = no growth, -100 = all killed)
Holding throughout (details): 10 µM unless noted

Molecules are shown by their SMILES. This is part of a sample that, as a whole, favours compounds with a hit. Of some 83,000 tested, about 20% had one in any assay.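 The endpoint reported here, percent growth, reads 100 for growth as untreated, 0 for no net growth and -100 for all cells dead.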 Unmarked numbers belong to inactive results. Activity calls are given as the source filed them. The calls were made as follows: active = growth percent below 10; inactive = the rest.

Consider `CCOC(=O)c1ccc(NC(=O)c2nc(-c3cc(OC)c(OC)c(OC)c3)n(-c3ccc(Cl)cc3)n2)cc1`, for which the growth was 93.2% in the test with HCT-15 colon; 89.9% with HT29 colon; 81% in the test with SNB-75 CNS; 88.8% with SNB-19 CNS; 93.8% with U251 CNS; 77.5% with PC-3 prostate. Moreover, the growth in the test on SK-MEL-5 melanoma was 63.6%; in the test on UACC-62 melanoma, 77.7%; with LOX IMVI melanoma it was 91.8%; in the test with SK-MEL-28 melanoma, 95%; in the test on SK-MEL-2 melanoma, 85.9%; with EKVX NSCLC it was 94%. Also, the growth in the test on SN12C renal is 85.2%; in the test on UO-31 renal, 58.8%; with TK-10 renal, 93.3%; with ACHN renal, 94.1%; with CAKI-1 renal, 80.7%; with A498 renal, 86%. Moreover, the growth in the test with CCRF-CEM leukemia was 90%; with MOLT-4 leukemia, 81.8%.

`COc1ccc(Nc2ncc(Br)c(NCCCNC(=O)C3CCCC3)n2)cc1`: the growth with HCT-15 colon was 37.1%; with HT29 colon it was 47.5%; in the test with SNB-75 CNS it was 51.1%; with SNB-19 CNS it was 35.2%; in the test on U251 CNS, 27.2%; in the test with PC-3 prostate it was 44%. The growth in the test with SK-MEL-5 melanoma was 67.5%; with UACC-62 melanoma, 46.2%; with LOX IMVI melanoma it was 11%; in the test with SK-MEL-28 melanoma it was 57.2%; with SK-MEL-2 melanoma, 63.6%; with EKVX NSCLC, 47.3%. Further, the growth was 22% in the test with SN12C renal; -30.8% (active) with UO-31 renal; 23.3% in the test on TK-10 renal; 19.8% with ACHN renal; 9.48% (active) with CAKI-1 renal; 54.6% in the test on A498 renal. Moreover, the growth in the test with CCRF-CEM leukemia is 27.1%; in the test with MOLT-4 leukemia, 19.5%.

Turning to `Cn1cc(C(=O)c2nc(-c3c[nH]c4ccccc34)no2)c2cc(F)ccc21`, the growth in the test on HCT-15 colon is 33.2%; in the test on HT29 colon it was 8.8% (active); in the test with SNB-75 CNS, 27.4%; in the test on SNB-19 CNS it was 38.8%; with U251 CNS it was 28.5%; in the test with PC-3 prostate it was 41.9%. Moreover, the growth is 25.3% in the test with SK-MEL-5 melanoma; 31.7% with UACC-62 melanoma; 39.5% in the test on LOX IMVI melanoma; 64.6% in the test on SK-MEL-28 melanoma; 26.9% with SK-MEL-2 melanoma; 57.5% with EKVX NSCLC. Moreover, the growth was 59.5% in the test with SN12C renal; 42.4% in the test on UO-31 renal; 57.6% in the test on TK-10 renal; 49.6% with ACHN renal; 32.9% in the test on CAKI-1 renal; 25.3% in the test on A498 renal. In addition, the figures for the growth in the test with CCRF-CEM leukemia and in the test on MOLT-4 leukemia were 23.9% and 38.9%, respectively.

`O=C(NNC(=O)c1ccc(NC(=O)c2ccccn2)cc1)Nc1ccc([N+](=O)[O-])cc1`: the growth in the test on HCT-15 colon was 100%; with HT29 colon it was 110%; in the test on SNB-75 CNS, 81.4%; in the test on SNB-19 CNS, 83.6%; in the test on U251 CNS it was 78.5%; in the test on PC-3 prostate, 94.5%. The growth is 102% in the test with SK-MEL-5 melanoma; 94% in the test on UACC-62 melanoma; 105% with LOX IMVI melanoma; 99% in the test on SK-MEL-28 melanoma; 106% in the test on SK-MEL-2 melanoma; 102% with EKVX NSCLC. Moreover, the growth is 96.6% with SN12C renal; 75.8% in the test on UO-31 renal; 101% in the test on TK-10 renal; 95.5% in the test with ACHN renal; 91.6% in the test with CAKI-1 renal; 104% in the test on A498 renal. The growth in the test with CCRF-CEM leukemia and with MOLT-4 leukemia was 103% each time.

As for `O=C1Nc2ccccc2/C1=C/c1cccn1CCCCn1c2ccccc2c(=O)c2ccccc21`, the growth with HCT-15 colon was 31.7%; with HT29 colon, 89.1%; in the test with SNB-75 CNS, 78%; in the test with SNB-19 CNS, 98.4%; in the test with U251 CNS, 95.1%; in the test with PC-3 prostate, 55.1%. In addition, the growth in the test with SK-MEL-5 melanoma is 38.6%; in the test with UACC-62 melanoma, 51.8%; in the test with LOX IMVI melanoma, 82.5%; with SK-MEL-28 melanoma, 105%; in the test with SK-MEL-2 melanoma, 84%; in the test on EKVX NSCLC, 86.1%. Also, the growth was 97.9% with SN12C renal; 49.7% in the test on UO-31 renal; 104% with TK-10 renal; 76.3% in the test with ACHN renal; 69.5% with CAKI-1 renal; 109% in the test with A498 renal. The figures for the growth in the test with CCRF-CEM leukemia and in the test with MOLT-4 leukemia were 52.8% and 47.7%, respectively.

Consider `CCOC(=O)C1=C(c2ccccc2)N=C2SC=C(c3ccc(Cl)cc3)N2C1c1ccc(Cl)cc1` (stereo not given), for which the growth with HCT-15 colon is 77.6%; in the test with HT29 colon, 83%; with SNB-75 CNS it was 84.7%; in the test on SNB-19 CNS, 82.8%; in the test on U251 CNS it was 80.9%; in the test with PC-3 prostate it was 41.3%. Further, the growth is 54.7% in the test with SK-MEL-5 melanoma; 66.4% in the test on UACC-62 melanoma; 88.3% with LOX IMVI melanoma; 95.8% with SK-MEL-28 melanoma; 98.2% with SK-MEL-2 melanoma; 69.9% with EKVX NSCLC. Moreover, the growth with SN12C renal is 85.5%; with UO-31 renal it was 74.7%; with TK-10 renal, 108%; in the test with ACHN renal, 91.3%; in the test on CAKI-1 renal, 60.7%; in the test with A498 renal it was 7.54% (active). The growth with CCRF-CEM leukemia is 79.3%; with MOLT-4 leukemia, 31.5%.

Take `COc1cc(OC)c(NC(=O)c2cc3ccccc3cc2O)cc1Cl`: the growth was 48.5% in the test on HCT-15 colon; 101% in the test on HT29 colon; 86.9% in the test on SNB-75 CNS; 51% with SNB-19 CNS; 17.7% in the test with U251 CNS; -0.247% (active) with PC-3 prostate. For the same molecule, the growth in the test with SK-MEL-5 melanoma is 51.4%; in the test with UACC-62 melanoma it was 3.04% (active); with LOX IMVI melanoma, 24.2%; with SK-MEL-28 melanoma, 53.6%; in the test on SK-MEL-2 melanoma, 15.4%; with EKVX NSCLC, 38.4%. Moreover, the growth with SN12C renal was 28.1%; in the test with UO-31 renal, -10.7% (active); in the test with TK-10 renal, 32.8%; in the test on ACHN renal, 22.7%; with CAKI-1 renal it was 6.59% (active); in the test with A498 renal, 18.8%. Besides, the growth with CCRF-CEM leukemia and in the test with MOLT-4 leukemia was 26.9% each time.
